# Hits are enriched below; roughly 6.9% of the tested compounds scored in any of these assays.
# Vif-A3F inh: Vif-A3F binding inhibition; HeLa A3F-eYFP + Vif (tagged APOBEC3F with the HIV-1 protein that degrades it), YFP fluorescence increase; Potency, µM (top dose mostly 46.1 µM), inactives show at the top dose activity, negative = active; actives 0.2% (n = 390,000); also: potency is read from the fitted curve at half-maximal effect; % of control where 0% means no effect; nearly all actives have a fitted effect of over 65% in size
#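 HeLa cells stably expressing Vif plus C-terminally eYFP-tagged A3F were seeded, incubated overnight at 37 deg C, dosed with compound, incubated overnight again at 37 deg C. Yellow fluorescence (Ex 488/Em 500-530) reported blocked Vif-mediated A3F-eYFP degradation.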
# Giardia killer: Giardia lamblia killing; activity change, % at 7.66 µM, hits read low; Giardia lamblia trophozoite viability; actives 0.15% (n = 340,000); AID 540267; in the data active = activity change below about -80%; inconclusive = between about -30% and that limit;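 also: parasites exposed to compound for two days anaerobically before the ATP read; % is scaled to controls: 0 for no effect and ±100 for the full control effect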
#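 Giardia trophozoites, 100 cells per well, were exposed to compounds for 48 hrs at 37 deg C under anaerobic conditions; viability was then read as ATP content by bioluminescence after 15-30 min at room temperature.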
# SW480 rerep: induces DNA re-replication in SW480 colon adenocarcinoma cells; SW480 DNA re-replication, Hoechst DNA content imaging, 48 h; Potency, µM (top dose mostly 46.1 µM), for the others: at the top dose re-replication activation, actives largely listed as activators; actives 1.8% (n = 340,000); AID 624297; also: potency is read from the fitted curve at half-maximal effect; % of control where 0% means no effect; nearly all actives have a fitted effect of over 55% in size
#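 First, 250 cells per well were seeded. Next, compound or vehicle (23 nL) was pinned in, plates sat 48 hr at 37 C. Finally Hoechst was added for 40 min before fluorescence scanning.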
# MCF10A rereplic: inducers of DNA re-replication in MCF 10A breast cells; AID 624296; Potency, µM (titrated, usually from 46.1 µM), for the others: at the highest dose activity, positive = re-replication, most hits filed as activators; MCF 10A DNA re-replication, Hoechst nuclear intensity, 48 h; actives 2.9% (n = 350,000); also: potency is read from the fitted curve at half-maximal effect; % of control where 0% means no effect; nearly all actives have a fitted effect of over 50% in size
# IL1B secr inh: blocks inflammasome-driven IL-1 beta release; AID 743279; activity change, % at 57.5 µM; actives 4.7% (n = 360,000); THP-1 LPS/ATP IL-1B secretion, AlphaLISA, 16 h; hits give low values; in the data active = activity change below about -50%; inconclusive = mostly about -30% to -49%; also: % is scaled to controls: 0 for no effect and ±100 for the full control effect
#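 Secreted IL-1B measured by AlphaLISA bead assay after 16 h compound exposure of THP-1 cells; compounds (final up to 57.5 uM) added 1 h before LPS (250 ng/mL) and ATP (1.25 mM) stimulation; lower signal means less secretion.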
# Vif-APOBEC3G blk: inhibitors of Vif-APOBEC3G interaction; Q9HC16; HeLa A3G-eYFP + Vif (tagged APOBEC3G with the HIV-1 protein that degrades it), YFP fluorescence, overnight; Potency, µM (highest dose often 46.1 µM), for the others: at the top dose activity, negative = active, usual class: inhibitors; actives 0.076% (n = 410,000); AID 602310; also: potency is read from the fitted curve at half-maximal effect; % is scaled to controls: 0 for no effect and ±100 for the full control effect; nearly all actives have a fitted effect of over 60% in size
# Target sequence (Q9HC16 whole entry, looked up): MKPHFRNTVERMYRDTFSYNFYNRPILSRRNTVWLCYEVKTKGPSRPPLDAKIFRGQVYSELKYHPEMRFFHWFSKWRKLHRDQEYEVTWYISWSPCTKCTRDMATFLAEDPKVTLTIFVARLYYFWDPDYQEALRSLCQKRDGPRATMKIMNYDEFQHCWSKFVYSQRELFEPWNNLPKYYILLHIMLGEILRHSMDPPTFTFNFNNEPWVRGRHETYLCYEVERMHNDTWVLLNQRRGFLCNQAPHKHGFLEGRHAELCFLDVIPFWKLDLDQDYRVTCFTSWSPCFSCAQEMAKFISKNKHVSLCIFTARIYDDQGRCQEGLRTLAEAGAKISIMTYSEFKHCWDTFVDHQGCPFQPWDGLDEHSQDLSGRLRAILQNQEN
#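 HeLa cells stably expressing Vif and C-terminally eYFP-tagged A3G, seeded overnight at 37 deg C, then exposed to compound by pintool overnight at 37 deg C. Rise in yellow fluorescence (Ex 488/Em 500-530, Acumen) marks blocked Vif-driven A3G degradation.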
# * = called active by the depositor; u = inconclusive; x = not tested or not shown. Unless noted, calls follow the shape of the dose curve; as a rule, active = well fitted curve in the direction sought with a large enough effect; inconclusive = small, poorly fitted or top-dose-only effect, or another doubt; inactive = no such curve, though single readings can be large; an effect the other way counts as inactive or inconclusive.
SMILES,Vif-A3F inh,Giardia killer,SW480 rerep,MCF10A rereplic,IL1B secr inh,Vif-APOBEC3G blk
Cc1nc(N2CCN(C)CC2)c2c(C)c(C(=O)Nc3ccc(C)c(F)c3)sc2n1,3%,12,u,u,-60*,-1%
CC1=NN2C(=N)/C(=C\c3cc(C)n(-c4cccc(C)c4)c3C)C(=O)N=C2S1,14%,5,-4%,1%,3,4%
COC(=O)c1ccc(N2CCC(c3cc(-c4ccc(OC)cc4)n[nH]3)CC2)c([N+](=O)[O-])c1,-1%,-11,5%,11%,-8,6%
N/C(Cc1ccc([N+](=O)[O-])cc1)=N\OC(=O)c1ccc([N+](=O)[O-])cc1,3%,-6,-6%,2%,u,-1%
CCOC(=O)c1c(-c2ccc(OC)cc2)csc1NC(=O)CSc1ccccc1,2%,-16,8%,7.3µM*,-12,-1%
CC(C)Oc1ccc(C(=O)NC2CCN(Cc3ccccc3)CC2)cc1,-11%,23,-6%,7%,-84*,-2%
COc1cccc(/C=C/C(=O)c2cccc([N+](=O)[O-])c2)c1,3%,-11,u,u,-4,3%
CN(C)CCCN(C(=O)c1cc2cc([N+](=O)[O-])ccc2s1)c1nc2cc3c(cc2s1)OCCO3,-8%,u,10µM*,u,0,-27%
CN1CCN(CC(=O)Nc2c(C(=O)c3ccccc3)oc3ccccc23)CC1,-14%,-9,u,30%,-71*,-1%
CCN(C(=O)Cn1ncc2c(=O)oc3ccccc3c21)c1ccccc1F,0%,x,x,x,x,4%
OCCCn1c(C2CCCN2c2nc(-c3ccc(F)cc3)cs2)nc2cc(C(F)(F)F)ccc21 (configuration not stated),u,11,11%,u,-57*,-13%
COC(=O)c1cc(NC(=O)c2oc(=O)c3ccccc3c2-c2ccccc2)cc(C(=O)OC)c1,-2%,x,x,x,x,0%
CCc1ccccc1N(CC)C(=O)Cn1nc(Cc2ccncc2)c2ccccc2c1=O,1%,x,x,x,x,-7%
CCCN(C(=O)c1coc(=O)c2ccccc12)c1ccccc1C,1%,x,x,x,x,6%
S=C(NCc1ccccc1)Nc1ccc(Cl)cc1,-18%,10,9%,12%,u,0%
CCCCN(CC)Cc1ccc(CNC(=O)Nc2ccc(Cl)cc2)o1,-9%,30,41%,-5%,-62*,-12%
CCCCCN1C(C(=O)c2ccccc2)=C(NC(=O)c2ccc(OC)cc2)c2ccccc2S1(=O)=O,-3%,x,x,x,x,1%
O=C(NCc1cccs1)c1ccc(Cn2c(SCc3cccc(F)c3)nc3cccnc32)cc1,-3%,x,x,x,x,-1%
CCCCN(CCCC)S(=O)(=O)c1ccc(NC(=O)c2cccs2)cc1,-8%,-5,u,u,-85*,7%
CCOc1ccc(S(=O)(=O)N(CC)CC)cc1N,-2%,-28,-64%,3%,-1,2%
CCN(CC)CCCNC(=O)c1cc2c(=O)n(CC)c3ccccc3c2s1,-19%,-9,12%,23%,-57*,2%
O=C(Nc1ccccc1)c1ccc(-c2ccc([N+](=O)[O-])cc2)o1,-17%,5,1%,23µM*,-64*,0%
O=C(OCC(=O)N1CCCCCC1)c1ccc([N+](=O)[O-])cc1Cl,0%,-1,-16%,0.82µM*,4,6%
O=C(Nc1cccc(Cl)c1Cl)c1cc(S(=O)(=O)N2CCC3(CC2)OCCO3)ccc1F,5%,x,x,x,x,7%
Cc1ccc(C2CCN(C(=O)Nc3ccc(Cl)c(Cl)c3)C2)cc1 (configuration not stated),2%,x,x,x,x,3%
SMILES,Vif-A3F inh,Giardia killer,SW480 rerep,MCF10A rereplic,IL1B secr inh,Vif-APOBEC3G blk
O=C1C=CC(O)C2(CO)OC12 (configuration not stated),-6%,x,x,x,-90*,u
CCc1nn2c(=O)cc(COC(=O)c3ccccc3NC(=O)COc3ccc(F)cc3)nc2s1,2%,x,x,x,x,1%
COc1ccccc1NS(=O)(=O)c1cc(NC(=O)c2ccc(NC(C)=O)cc2)ccc1N1CCOCC1,3%,-22,-2%,u,-2,-14%
O=C(Cc1ccccc1)Nc1nc(-c2cccs2)cs1,-9%,-4,-2%,3%,-18,-1%
CC(C)CN(C[C@@H](OP(=O)(O)O)[C@H](Cc1ccccc1)NC(=O)O[C@@H]1CCOC1)S(=O)(=O)c1ccc(N)cc1,x,x,11%,1%,x,x
COc1cc(C(=O)n2nc(-c3ccco3)nc2NCc2ccc(Cl)cc2)cc(OC)c1OC,3%,x,x,x,x,5%
Cc1ccccc1Nc1nnc(SCC(=O)N(C)C2CCS(=O)(=O)C2)s1 (configuration not stated),-1%,5,-1%,-2%,3,-1%
Cc1nn(Cc2ccc(Cl)cc2)c(C)c1NC(=O)c1cc(-c2ccc3c(c2)OCO3)on1,u,-3,u,4.6µM*,-24,u
CCOC(=O)c1c[nH]c2cc(OCC(C)C)c(OCC(C)C)cc2c1=O,x,x,-3%,-1%,x,x
COc1ccc(-n2c(=O)c3sc4ccccc4c3n(CC(=O)NC3CCCCC3)c2=O)cc1,0%,x,x,x,x,-2%
CCN(Cc1ccccc1)C(=O)Cn1c(C(C)O)nc2ccccc21 (configuration not stated),5%,9,-32%,0.73µM*,17,2%
CCOc1ccc(C(=O)C(CCC(CN(C)C)C(=O)c2ccc(OCC)cc2)CN(C)C)cc1 (configuration not stated),1%,-9,3.7µM*,u,-100*,u
S=C1NC[C@H](Cc2ccccc2)N1CCCCC1CCCCC1,7%,-8,-1%,u,-1,-1%
CCCC(=O)Nc1nn(CC)c2nc3ccc(C)cc3cc12,0%,-8,u,u,-12,0%
CCOc1ccc(C(=O)c2cn(Cc3ccc(Cl)cc3)c3cc(OC)c(OC)cc3c2=O)cc1,6%,x,x,x,x,-2%
COc1ccc2oc(C(=O)Nc3nc4ccc(S(C)(=O)=O)cc4s3)c(C)c2c1,-22%,-3,2%,u,-52*,-1%
CCOC(=O)N1CCN(S(=O)(=O)Cc2ccccc2)CC1,-2%,-3,-1%,2%,-3,-2%
COc1ccc(Cn2c(SCc3ccc(C)cc3)nc3cc(OC)c(OC)cc3c2=N)cc1Cl,-15%,5,u,4.1µM*,-121*,u
Cc1cccc(N2CCN(CCCNC(=O)C3CCCN(c4ncnc5c4nc4n5CCCCC4)C3)CC2C)c1 (configuration not stated),-2%,9,u,u,-77*,5%
Cc1nn(CCCC(=O)Nc2ccccc2C(F)(F)F)c(=O)c2c1sc1ccccc12,-3%,x,x,x,x,0%
Cn1nnnc1Sc1ncnc2scc(-c3cccc(C(F)(F)F)c3)c12,-9%,0,u,3.3µM*,x,u
c1ccc(CSc2nnc(NC3CCCCC3)s2)cc1,3%,x,x,x,-52*,-4%
CC1CCN(C(=O)CSc2ccc(-c3ccc(F)cc3)nn2)CC1,3%,-15,-2%,20%,15,3%

# Compound activity deposited in PubChem by National Center for Advancing Translational Sciences (NCATS).
